Assay outcomes from PubChem BioAssay.
aSyn UTR act = Activators via SNCA 5'UTR binding, MLPCN | alpha-synuclein 5'UTR reporter, activators screen | activity score, % (tested at 7.5 µM), hits read low | hit rate 7.1% among 300,000; in the data active = activity score below about -60%
Large screens that a line does not name were inactive. Only a sample is shown.

Cc1cccc(-n2ncc3c(NNC(=O)c4ccco4)ncnc32)c1	aSyn UTR act -133
CCOc1cccc(OCCOc2ccccc2[N+](=O)[O-])c1	aSyn UTR act -110
O=C(Nc1ccc(-c2noc(COc3ccccc3Cl)n2)cc1)c1ccco1	aSyn UTR act -140
O=C(NC(=S)Nc1ccc2c(c1)OCCO2)c1cccc2ccccc12	aSyn UTR act -82
O=C(Nc1c(Cl)ccc2nsnc12)c1ccc([N+](=O)[O-])o1	aSyn UTR act -203
COc1ccccc1NC(=O)Cn1c(CN2CCCCC2)nc2ccccc2c1=O	aSyn UTR act -63
COc1cc(/C=N/NC(=O)CN2CCCCC2)ccc1OCc1ccc(Br)cc1	aSyn UTR act -153.9
CCC(=O)Nc1c(C(=O)Nc2cccc(OC)c2)oc2ccccc12	aSyn UTR act -123.4
Cc1cc2ccccn2c1C(=O)Nc1cccc(Cl)c1	aSyn UTR act -113.2
O=C(Nc1cccc(-c2ccc(N3CCOCC3)nn2)c1)c1ccc(F)cc1F	aSyn UTR act -73
Oc1ccc(-c2csc(NCc3ccco3)n2)cc1	aSyn UTR act -176.9
Cc1ccc(NC(=O)c2ccc(OC(=O)COc3ccc(Cl)cc3C)cc2)cc1	aSyn UTR act -79
N#Cc1c(NC(=S)NC(=O)c2ccccc2)sc2c1CCC2	aSyn UTR act -126
CCCc1cc(C(=O)Nc2ccc(OC)cc2[N+](=O)[O-])cs1	aSyn UTR act -100
Cc1c(OCC(=O)NC2CC(C)(C)NC(C)(C)C2)ccc2c1oc(=O)c1ccccc12	aSyn UTR act -107
CCOc1ccc(N(CC(=O)Nc2ccc(C)c(C)c2)S(C)(=O)=O)cc1	aSyn UTR act -171.1
Cc1ccc(-c2nc3ccc(Cl)cc3n2OC(C)C(=O)O)cc1 (configuration not stated)	aSyn UTR act -127
CC(=O)Nc1ccc(NC(=O)c2sc3nc4n(c(=O)c3c2C)CCCCC4)cc1	none
O=C(CSc1nnc(-c2ccccc2Cl)o1)Nc1ccc2c(c1)OCCO2	aSyn UTR act -137
Cc1ccc(-c2nc(NCc3ccco3)n(S(C)(=O)=O)n2)cc1	aSyn UTR act -71.6
CCCCc1nc2cc(C(=O)N3CCCCC3C(=O)OC)ccc2o1 (configuration not stated)	aSyn UTR act -98
CCN(CC)c1ccc(C(=O)NNC(=O)c2cccn2C)cc1	aSyn UTR act -115
C/C(=N\NC(=O)C(N)=O)c1ccc(NC(=O)c2cccs2)cc1	aSyn UTR act -140
CC(C)(C)OC(=O)N/N=C/c1ccc(Br)cc1	aSyn UTR act -132
CC(c1nccs1)N(C)C(=O)c1cn(Cc2cccc3ccccc23)nn1 (configuration not stated)	aSyn UTR act -86.2
Cc1ccccc1-c1ccc(C(=O)Nc2cccc(F)c2)o1	aSyn UTR act -128.4
O=C(Nc1ccc(S(=O)(=O)N2CCCCCC2)cc1)c1[nH]ncc1[N+](=O)[O-]	none
COc1ccc(-c2csc(-n3cccn3)n2)cc1	aSyn UTR act -153
CN(/N=C/c1ccncc1)c1cnc2ccccc2n1	aSyn UTR act -206
CCOc1ccc(OCCn2nnc3ccccc3c2=O)cc1	aSyn UTR act -121
COc1ncnc2c1cnn2-c1ccccc1	aSyn UTR act -67.4
CCOc1ccc(-c2c(=O)n(OCc3nc4ccccc4[nH]3)c3ccccc3[n+]2[O-])cc1	aSyn UTR act -111.9
CC(=O)c1ccc(NC(=O)C(C)OC(=O)c2ccc3c(c2)nc(C)n3-c2ccccc2)cc1 (configuration not stated)	aSyn UTR act -91
CCOC(=O)c1cn(-c2ccc([N+](=O)[O-])cc2)c2cc(Cl)c([N+](=O)[O-])cc2c1=O	aSyn UTR act -110
Cc1csc(NC(=O)c2ccco2)n1	aSyn UTR act -72
O=C(Nc1ccccc1F)c1ccc([N+](=O)[O-])s1	aSyn UTR act -115.2
O=C(CSc1nnc(-c2cccnc2)o1)Nc1ccc(Cl)cc1	aSyn UTR act -62
COc1ccc(C(=O)Nc2ccc3ccccc3n2)cc1OC	aSyn UTR act -139.3
O=C(Nc1nccs1)c1ccc(-c2ccccc2Cl)o1	aSyn UTR act -286
Cc1ccc(/C=N/c2sc3c(c2C#N)CCC3)s1	aSyn UTR act -146
Cc1ccc(-n2cnc3c(sc4nccc(N(C)C)c43)c2=O)cc1	aSyn UTR act -132.1
O=S(=O)(Cc1noc(-c2ccccc2Cl)n1)c1ccccn1	aSyn UTR act -70
Cc1ccnc(NC(=S)NC(=O)c2cccs2)c1	aSyn UTR act -270.4
CCCOc1cccc(-c2nc3ccccc3c(=O)o2)c1	aSyn UTR act -95
O=c1c2ccccc2oc2ccc(-c3ccc4[nH]ccc4c3)cc12	aSyn UTR act -154
Cn1cnnc1SCC(=O)Nc1ccc2nc(SCc3ccccc3Cl)sc2c1	aSyn UTR act -101.2
CCCOc1ccc2cc(-c3ccccn3)c(=O)oc2c1	none
CCn1cc(Cl)c(C(=O)Nc2nccs2)n1	aSyn UTR act -82
O=C(c1cccs1)N1CCN(c2ncc(C(F)(F)F)cc2Cl)CC1	aSyn UTR act -71
O=C(Nc1ccc(N2CCOCC2)c(Cl)c1)c1ccco1	aSyn UTR act -69
Cc1ccc(N=Cc2ccc(O)cc2O)cc1F	aSyn UTR act -84
CC(C)CCSc1nc(N2CCOCC2)c2c(c1C#N)CC(C)(C)OC2	none
COc1cccc(OCC(=O)O/N=C(\N)c2ccncc2)c1	aSyn UTR act -90
CCn1c(O)c(C=NC2CCCC(C)C2C)sc1=S (configuration not stated)	aSyn UTR act -133
O=C(Nc1nccs1)c1ccc(NC(=O)c2ccco2)cc1	aSyn UTR act -142
Brc1ccc(-c2cnc(-c3cccs3)o2)cc1	aSyn UTR act -170.9
